{"source": "PubChem BioAssay (Tox21)", "note": "Where “and” joins values, the source holds several entries; their conditions need not be identical. Equal values may be shown once. Records with an inconclusive call do not appear. Values without a mark were called inactive. Calls of active or inactive are those of the source. Calls come from the whole dose curve; as a rule, active = well fitted curve in the direction sought with a large enough effect in the repeat runs; inconclusive = weak or mixed curves; inactive = no such curve, though single readings can be large; an effect the other way counts as inactive or inconclusive. % is set by controls: 0 for no effect and ±100 for the full control effect; potency is the fitted concentration of half-maximal effect.", "data": [{"target": "Androgen receptor (Homo sapiens) (UniProt P10275)", "sequence (P10275 whole entry, looked up)": "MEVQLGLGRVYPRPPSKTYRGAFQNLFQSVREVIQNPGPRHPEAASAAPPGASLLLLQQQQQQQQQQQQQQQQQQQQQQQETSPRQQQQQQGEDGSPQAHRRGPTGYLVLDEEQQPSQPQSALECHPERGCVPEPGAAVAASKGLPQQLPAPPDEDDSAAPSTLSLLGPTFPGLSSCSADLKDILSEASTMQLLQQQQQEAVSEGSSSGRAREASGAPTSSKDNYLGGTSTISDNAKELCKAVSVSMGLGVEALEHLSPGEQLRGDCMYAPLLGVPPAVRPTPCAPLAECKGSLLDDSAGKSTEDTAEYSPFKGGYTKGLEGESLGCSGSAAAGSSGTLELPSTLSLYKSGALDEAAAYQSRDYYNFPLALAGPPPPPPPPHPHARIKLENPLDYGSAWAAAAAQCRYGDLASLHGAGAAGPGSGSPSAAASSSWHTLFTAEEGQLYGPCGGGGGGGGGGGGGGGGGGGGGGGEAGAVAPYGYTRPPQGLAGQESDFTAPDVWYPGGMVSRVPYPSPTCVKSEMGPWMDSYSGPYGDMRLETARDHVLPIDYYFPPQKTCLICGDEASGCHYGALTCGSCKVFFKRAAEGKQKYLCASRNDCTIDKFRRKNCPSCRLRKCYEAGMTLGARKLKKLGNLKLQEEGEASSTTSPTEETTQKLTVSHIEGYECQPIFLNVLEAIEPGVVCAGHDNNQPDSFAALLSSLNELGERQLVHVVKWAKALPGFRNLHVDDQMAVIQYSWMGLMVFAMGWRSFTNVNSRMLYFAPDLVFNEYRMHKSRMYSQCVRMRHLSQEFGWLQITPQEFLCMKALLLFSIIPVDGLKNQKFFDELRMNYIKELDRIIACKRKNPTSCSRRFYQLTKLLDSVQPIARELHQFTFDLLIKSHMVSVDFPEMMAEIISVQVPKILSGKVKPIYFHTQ", "experiment": "qHTS assay to identify small molecule antagonists of the androgen receptor (AR) signaling pathway using the MDA cell line (AID 743042; note: nearly all actives have a fitted effect of over 55% in size)", "settings": "MDA-kb2 AR-luc, MMTV luciferase, R1881 antagonist, 16 h; series mostly up to 70.3 µM; activity change, negative = inhibition: at the top concentration", "procedure,_shortened": "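MDA-kb2 cells (human breast carcinoma, stably carrying an MMTV-luciferase reporter responsive to AR and GR) were plated at 3,000 cells/well and preincubated 5 hr at 37C, then given compound plus R1881 agonist for 16 h. ONE-Glo luminescence was read.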", "values": [{"smiles": "CCCCCCCCCCCCN(CCO)CCO", "Potency": "15.3 µM (active)"}, {"smiles": "Oc1ccc(-c2ccccc2)c(Cl)c1", "activity change, negative = inhibition": "-17.5%"}, {"smiles": "CC1=C(/C=C/C(C)=C/C=C/C(C)=C/C(=O)Nc2ccc(O)cc2)C(C)(C)CCC1", "Potency": "29.8 µM (active) and 28 µM (active)"}, {"smiles": "CCCN(CCc1cccs1)[C@H]1CCc2c(O)cccc2C1", "activity change, negative = inhibition": "-16%"}, {"smiles": "CCC(C)(C)c1cc(O)c(C(C)(C)CC)cc1O", "activity change, negative = inhibition": "-10.7%"}, {"smiles": "C[C@@H]1CC[C@H]2C(C)(C)[C@H]3C[C@@]12CC[C@@]3(C)O", "activity change, negative = inhibition": "12.4%"}, {"smiles": "Cc1cn[nH]c1", "activity change, negative = inhibition": "-0.337%"}, {"smiles": "Clc1ccc(C(Cn2ccnc2)OCc2c(Cl)cccc2Cl)c(Cl)c1", "note": "(stereo unspecified)", "activity change, negative = inhibition": "-13% [at 32.5 µM]"}, {"smiles": "CCN=C1C=CC(=C(c2ccc(N(CC)CC)cc2)c2ccc(N(CC)CC)cc2)c2ccccc21", "Potency": "0.043 µM (active)"}]}, {"test_system": "not listed separately", "experiment": "qHTS assay to identify small molecule antagonists of the thyroid receptor (TR) signaling pathway - cell viability counter screen (AID 743064); note: nearly all actives have a fitted effect of over 50% in size", "settings": "GH3.TRE-Luc viability, CellTiter-Fluor, 24 h; series mostly up to 70.3 µM; activity change, negative = cytotoxic: at the top concentration", "procedure,_shortened": "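Fluorescence from CellTiter-Fluor, added after 23.5 h exposure at 37 °C, reported viability of GH3.TRE-Luc cells co-treated with compound and 1 nM T3. Measured in the same wells as the luciferase TR readout.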", "values": [{"smiles": "Oc1ccc(-c2ccccc2)c(Cl)c1", "activity change, negative = cytotoxic": "-13%"}, {"smiles": "ClC/C=C\\CCl", "activity change, negative = cytotoxic": "15% [at 95 µM]"}, {"smiles": "O=S(=O)(O)CCCN1CCOCC1", "activity change, negative = cytotoxic": "15.8%"}, {"smiles": "CC(=O)Nc1ccc(O)cc1", "Potency": "inactive"}, {"smiles": "CO[C@H]1C=CO[C@@]2(C)Oc3c(C)c(O)c4c(O)c(cc(O)c4c3C2=O)NC(=O)/C(C)=C\\C=C/[C@H](C)[C@H](O)[C@@H](C)[C@@H](O)[C@@H](C)[C@H](OC(C)=O)[C@@H]1C", "Potency": "48.9 µM (active)"}, {"smiles": "CNC(=O)c1cc(Oc2ccc(NC(=O)Nc3ccc(Cl)c(C(F)(F)F)c3)cc2)ccn1", "Potency": "9.44 µM (active)"}, {"smiles": "CC1=C(/C=C/C(C)=C/C=C/C(C)=C/C(=O)Nc2ccc(O)cc2)C(C)(C)CCC1", "Potency": "6.68 µM (active) and 8.85 µM (active)"}, {"smiles": "CC(C)=C1CC[C@@H](C)CC1=O", "activity change, negative = cytotoxic": "0.76%"}, {"smiles": "O=C1c2c(O)ccc([N+](=O)[O-])c2C(=O)c2c([N+](=O)[O-])ccc(O)c21", "Potency": "6.8 µM (active)"}, {"smiles": "CCCSS/C(CCO)=C(\\C)N(C=O)Cc1cnc(C)nc1N", "Potency": "26.6 µM (active)"}, {"smiles": "S=P(N1CC1)(N1CC1)N1CC1", "activity change, negative = cytotoxic": "3.69%"}, {"smiles": "CCCCCCCCCCCCCCNCCO", "activity change, negative = cytotoxic": "-20.8%"}, {"smiles": "CC=O", "Potency": "2.86 µM (active)"}, {"smiles": "Cn1cnc2ncnc(N)c21", "activity change, negative = cytotoxic": "14.9%"}, {"smiles": "CSc1ccc2c(c1)N(CCC1CCCCN1C)c1ccccc1S2", "note": "(stereo unspecified)", "Potency": "7.5 µM (active) and 8.6 µM (active)"}, {"smiles": "CCN=C1C=CC(=C(c2ccc(N(CC)CC)cc2)c2ccc(N(CC)CC)cc2)c2ccccc21", "Potency": "0.542 µM (active)"}]}, {"test_system": "not listed separately", "experiment": "qHTS assay to identify small molecule antagonists of the thyroid receptor (TR) signaling pathway (AID 743065); note: nearly all actives have a fitted effect of over 55% in size", "settings": "GH3.TRE-Luc, T3-stimulated luciferase inhibition, 23.5 h; series mostly up to 70.3 µM; activity, negative = inhibition: at the top concentration", "procedure,_shortened": "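GH3.TRE-Luc rat pituitary cells carrying two TR response elements driving luciferase were plated for 4 h, given compound plus 1 nM T3 (final), and incubated 23.5 h at 37 C. ONE-Glo luminescence measured reporter inhibition; CellTiter-Fluor fluorescence tracked cytotoxicity.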", "values": [{"smiles": "CCCCCCCCCCCCN(CCO)CCO", "Potency": "15.3 µM (active)"}, {"smiles": "CCCCCCCCCCCCCCCC", "activity, negative = inhibition": "21%"}, {"smiles": "COc1cccc(CCc2ccccc2OCC(CN(C)C)OC(=O)CCC(=O)O)c1", "note": "(stereo unspecified)", "Potency": "13.3 µM (active)"}, {"smiles": "Cc1cc2c(C(C)C)c(O)c(O)c(C=O)c2c(O)c1-c1c(C)cc2c(C(C)C)c(O)c(O)c(C=O)c2c1O", "Potency": "9.44 µM (active)"}, {"smiles": "ClC/C=C\\CCl", "activity, negative = inhibition": "0.721% [at 95 µM]"}, {"smiles": "O=S(=O)(O)CCCN1CCOCC1", "activity, negative = inhibition": "8.99%"}, {"smiles": "CC(=O)Nc1ccc(O)cc1", "Potency": "inactive"}, {"smiles": "CNC(=S)NN", "Potency": "61.1 µM (active)"}, {"smiles": "CNC(=O)c1cc(Oc2ccc(NC(=O)Nc3ccc(Cl)c(C(F)(F)F)c3)cc2)ccn1", "Potency": "5.96 µM (active)"}, {"smiles": "Cc1cccc(Br)c1", "activity, negative = inhibition": "0.706% [at 95 µM]"}, {"smiles": "CC1=C(/C=C/C(C)=C/C=C/C(C)=C/C(=O)Nc2ccc(O)cc2)C(C)(C)CCC1", "Potency": "5.96 µM (active) and 7.89 µM (active)"}, {"smiles": "CC(C)=C1CC[C@@H](C)CC1=O", "activity, negative = inhibition": "11.8%"}, {"smiles": "O=C1c2c(O)ccc([N+](=O)[O-])c2C(=O)c2c([N+](=O)[O-])ccc(O)c21", "Potency": "6.8 µM (active)"}, {"smiles": "COc1cc(C(C)C)c2c(c1)S(=O)(=O)N(COc1cc(=O)n3cccc(OCCN4CCCCC4)c3n1)C2=O", "Potency": "13 µM (active)"}, {"smiles": "CCCCOC(=O)C(C)CC", "note": "(stereo unspecified)", "activity, negative = inhibition": "7.47%"}, {"smiles": "CC(C)c1cccc(C(C)C)c1N1C(=O)c2ccc(O)cc2C1=O", "Potency": "4.86 µM (active)"}, {"smiles": "CCCSS/C(CCO)=C(\\C)N(C=O)Cc1cnc(C)nc1N", "Potency": "23.7 µM (active)"}, {"smiles": "CCCCCCCCCC(=O)N(C)C", "activity, negative = inhibition": "-12.3% [at 95 µM]"}, {"smiles": "CCc1cccc(C)c1", "activity, negative = inhibition": "-6.44% [at 95 µM]"}, {"smiles": "C[C@@H]1CC[C@H]2C(C)(C)[C@H]3C[C@@]12CC[C@@]3(C)O", "Potency": "54.4 µM (active)"}, {"smiles": "Cc1cn[nH]c1", "activity, negative = inhibition": "6.43%"}, {"smiles": "CC=O", "Potency": "1.28 µM (active)"}, {"smiles": "Cn1cnc2ncnc(N)c21", "activity, negative = inhibition": "7.65%"}, {"smiles": "Clc1ccc(C(Cn2ccnc2)OCc2c(Cl)cccc2Cl)c(Cl)c1", "note": "(stereo unspecified)", "Potency": "11.4 µM (active)"}, {"smiles": "CSc1ccc2c(c1)N(CCC1CCCCN1C)c1ccccc1S2", "note": "(stereo unspecified)", "Potency": "7.5 µM (active) and 9.65 µM (active)"}, {"smiles": "CCN=C1C=CC(=C(c2ccc(N(CC)CC)cc2)c2ccc(N(CC)CC)cc2)c2ccccc21", "Potency": "0.121 µM (active)"}]}]}
